Results on 21 compounds are retold here after PubChem BioAssay (NCI).

This is part of a sample that, as a whole, favours compounds with a hit. Of some 79,000 tested, about 15% had one in any assay. Unmarked numbers belong to inactive results. The source made the active and inactive calls. Rule as the data show it: active = growth inhibition above about 70%; inactive = the rest.

Experiment [1] can be described thus: NCI Yeast Anticancer Drug Screen. Data for the rad50 strain (AID 155).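 Also: 0% = growth of vehicle-only cultures of the same strain.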 The settings on record: S. cerevisiae rad50 strain growth inhibition; at 50.0 µM; hits give high values. The procedure, abridged: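 A DNA repair-deficient yeast mutant serves as the test organism; compound-induced growth inhibition is calculated against vehicle-treated cells.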
Experiment [2] can be described thus: NCI Yeast Anticancer Drug Screen. Data for the mec2-1 strain (AID 157). Particulars: S. cerevisiae mec2-1 strain, at 50.0 µM, hits give high values. The method in brief:
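mec2-1 yeast strain, carrying an alteration in DNA damage repair or cell cycle control, was exposed to compounds; growth inhibition was measured relative to vehicle-treated controls.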

Experiment [3] can be described thus: NCI Yeast Anticancer Drug Screen. Data for the sgs1 mgt1 strain (AID 161).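 Also: 0% = growth of cultures given vehicle only.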 The settings on record: S. cerevisiae sgs1 mgt1 strain, at 50.0 µM, hits give high values. The procedure, abridged:
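Growth of a repair-deficient yeast mutant was monitored after compound treatment and expressed as inhibition relative to vehicle-treated cultures.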

Experiment [4] is described as follows: NCI Yeast Anticancer Drug Screen. Data for the cln2 rad14 strain (AID 165).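 Also: 0% = growth equal to vehicle treated cultures.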 The settings on record: S. cerevisiae cln2 rad14 strain, at 50.0 µM, hits give high values. The procedure, abridged: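 Yeast carrying cln2 and rad14 alterations (cell cycle control and DNA damage repair) were exposed to compounds. Growth inhibition was measured against vehicle-treated controls.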

Experiment [5] in a line: NCI Yeast Anticancer Drug Screen. Data for the bub3 strain (AID 167). Particulars: S. cerevisiae bub3 mutant strain, at 50.0 µM, hits give high values. The method in brief: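 Inhibition values come from growth of compound-treated mutant yeast normalised to vehicle-treated controls.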
The nature of experiment [6]: NCI Yeast Anticancer Drug Screen. Data for the mlh1 rad18 strain (AID 175). The settings on record: S. cerevisiae mlh1 rad18 strain growth inhibition; at 50.0 µM; hits give high values. The method in brief: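 Growth inhibition of the yeast strain was measured after compound exposure and expressed relative to vehicle-treated controls. The strain carries defined defects in DNA damage repair.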

On to `C=CCOC(=O)NC(Cc1ccc(O)cc1)C(=O)O` (stereo unspecified), for which the growth inhibition in experiment [1] is -0.05%; in experiment [2] it was -4.85%; in experiment [3] it was 4.5%; in experiment [4], 3.65%; in experiment [5], -10.8%; in experiment [6] it was -2.45%.

As to `CCOC(=O)CC(c1ccccc1)C(C#N)(c1ccccc1)N(C)C` (stereo unspecified), the growth inhibition in experiment [1] was 27.9%; in experiment [2] it was 19.5%; in experiment [3], 40.8%; in experiment [4], 18%; in experiment [5], 30.4%; in experiment [6] it was 33.5%.

In the case of `Cc1c(Cl)cccc1NC(=O)Nc1ccc(S(N)(=O)=O)cc1`, the growth inhibition in experiment [1] is 0.7%; in experiment [2], 29.4%; in experiment [3] it was 39.4%; in experiment [4], 1.4%; in experiment [5], 21.8%; in experiment [6], 19.1%.

With `OC1=CC(C2CCCCC2)CC(O)=C1` (stereo unspecified), the growth inhibition in experiment [1] is 2.95%; in experiment [2], -0.65%; in experiment [3], -4.75%; in experiment [4], -7.9%; in experiment [5], -59.5%; in experiment [6] it was -17.1%.

Turning to `CC(c1cccc2ccccc12)/[N+]([O-])=C/c1ccccc1` (stereo unspecified), the growth inhibition in experiment [1] was -11.6%; in experiment [2], -27.9%; in experiment [3] it was -32.7%; in experiment [4], 2.1%; in experiment [5] it was -37.4%; in experiment [6] it was -11.7%.

Consider `CC(C)(C)c1ccc(SC(=O)Nc2cccc(Cl)c2Cl)cc1`, for which the growth inhibition in experiment [1] was 8.35%; in experiment [2] it was 14.3%; in experiment [3] it was 18.1%; in experiment [4] it was 13.8%; in experiment [5] it was 24.4%; in experiment [6], 20.9%.

`CC1(C)COC(C2(C)C(=O)C=C(c3ccccc3)c3ccccc32)=N1` (stereo unspecified): the growth inhibition in experiment [1] is 25.3%; in experiment [2], -11.8%; in experiment [3], 29.8%; in experiment [4] it was 12.8%; in experiment [5] it was 3.9%; in experiment [6], 11.8%.

`O=C(/C=C(\O)C(=O)O)/C=C(\O)c1ccc(Cl)cc1`: the growth inhibition in experiment [1] was -15.7%; in experiment [2], 0.7%; in experiment [3] it was -27.4%; in experiment [4] it was -10.4%; in experiment [5], -23.8%; in experiment [6], -31.5%.

Turning to `O=c1[nH]c(=O)c2ncn(-c3ccc([N+](=O)[O-])cn3)c2[nH]1`, the growth inhibition in experiment [1] is 20.8%; in experiment [2] it was 7.3%; in experiment [3], 9.95%; in experiment [4] it was 5.4%; in experiment [5] it was 8.6%; in experiment [6], -27.6%.

For `CCCCCN(CCCCC)C(C)=O`, the growth inhibition in experiment [1] was 6.85%; in experiment [2], 5.95%; in experiment [3], 2.3%; in experiment [4] it was -0.65%; in experiment [5] it was -2.15%; in experiment [6] it was 7.45%.

For the compound `O=c1ccccc2cccc(O)c12`, the growth inhibition in experiment [1] is 8.25%; in experiment [2] it was 0.2%; in experiment [3] it was -1.35%; in experiment [4] it was -17.4%; in experiment [5] it was 8.15%; in experiment [6], 10.3%.

Regarding `C=C1C(=O)OC2CC(C)C3CC(O)OC(OCC)C3(C)CC12` (stereo unspecified), the growth inhibition was 24.1% in experiment [1]; 20.3% in experiment [2]; 12.4% in experiment [3]; 22.8% in experiment [4]; 32.2% in experiment [5]; -16.8% in experiment [6].

As to `Cc1cc(NS(=O)(=O)c2ccc(NC(=O)c3cccn4c(=O)c5ccccc5nc34)cc2)no1`, the growth inhibition in experiment [1] was -24.6%; in experiment [2], 3.7%; in experiment [3], -44%; in experiment [4] it was 0.8%; in experiment [5] it was -14.7%; in experiment [6], -8.8%.

Regarding `C#CC(N)=O`, the growth inhibition in experiment [1] was -9.6%; in experiment [2] it was 11.4%; in experiment [3] it was -0.6%; in experiment [4], -20.6%; in experiment [5], -6%; in experiment [6] it was 4.4%.

In the case of `O=C1CCC(N2C(=O)C3CCCCC3C2=O)C(=O)N1` (stereo unspecified), the growth inhibition in experiment [1] is -0.2%; in experiment [2], 12.3%; in experiment [3], 18.9%; in experiment [4], 1.7%; in experiment [5], 8.5%; in experiment [6], -14.5%.

`CC(C)=C1CCC(CN2CCCC2)C1=O` (stereo unspecified): the growth inhibition in experiment [1] is 20.1%; in experiment [2] it was 13.4%; in experiment [3] it was 17.4%; in experiment [4] it was 19.2%; in experiment [5] it was 6.2%; in experiment [6], 23.6%.

In the case of `O=C(O)CCCC1CCC2NC(=O)NC2C1` (stereo unspecified), the growth inhibition in experiment [1] was 1.55%; in experiment [2] it was 5.15%; in experiment [3] it was -5.45%; in experiment [4] it was 6.4%; in experiment [5], 16.5%; in experiment [6] it was -6%.

On to `CSc1nc(NC2OC(CO)C(O)C(O)C2O)c(Br)c(=O)n1C` (stereo unspecified), for which the growth inhibition in experiment [1] was 0.4%; in experiment [2], -1.7%; in experiment [3] it was -6.3%; in experiment [4] it was -8.75%; in experiment [5] it was -2.75%; in experiment [6], 20.1%.

As for `COc1cc2c(cc1OC)CN1CCc3ccccc3CC1C2` (stereo unspecified), the growth inhibition in experiment [1] was 15.3%; in experiment [2], -73.3%; in experiment [3], -16.8%; in experiment [4], -5.1%; in experiment [5], -33.5%; in experiment [6], -33.7%.

Take `Cc1nn(C(=O)c2ccc(Cl)cc2)c2c1C(c1ccccc1[N+](=O)[O-])SC(N)=N2` (stereo unspecified): the growth inhibition in experiment [1] is -9.6%; in experiment [2], -1.5%; in experiment [3] it was 7.05%; in experiment [4], 33%; in experiment [5] it was 27.6%; in experiment [6], -9.05%.

With `c1ccc(-c2cc[n+]3c4c2ccc2c(-c5ccccc5)cc[n+](c24)CC3)cc1`, the growth inhibition in experiment [1] was 78.5% (active); in experiment [2], 51.5%; in experiment [3] it was 89.6% (active); in experiment [4] it was 73.8% (active); in experiment [5] it was 25.8%; in experiment [6], 87.2% (active).
